Experimental data published in PubChem BioAssay AID1159580 (chemical genetic matrix, 2015).
“And” between values parts separate entries of the source, which are not always exact repeats. Equal values may be shown once. Among all 5,500 compounds or so, about 2,000 (36%) were called active. Not shown: some 18% with an inconclusive outcome. No stated cut-off is given here; in the data, active means normalized growth mostly below about 0.91 (no sharp cut-off); inconclusive means no clear call, values can overlap the other calls; inactive means mostly above about 0.92. The list shows a part of the results.

Assay: chemical genetic growth profiling, strain panel (AID 1159580);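 further: tested at 20 µM; growth read once vehicle control cultures reached saturation at 30 °C; 1 = growth at the plate median or of vehicle wells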
Conditions: S. cerevisiae deletion strains, growth OD

Measured: normalized growth

CC(=O)Oc1c(C)c(C)c2c(c1C)CCC(C)(CCCC(C)CCCC(C)CCCC(C)C)O2 (stereo unspecified)
inactive: locus YAL021C, strain ccr4, stronger effect = lower value 1 | locus YAL026C, strain drs2, stronger effect = lower value 0.982 | locus YAL030W, strain snc1, stronger effect = lower value 0.976 | locus YBL061C, strain skt5, stronger effect = lower value 0.995 | locus YBR009C, strain hhf1, stronger effect = lower value 0.957 | locus YBR021W, strain FUR4, stronger effect = lower value 1.03 | locus YBR023C, strain chs3, stronger effect = lower value 0.99 | locus YBR171W, strain sec66, stronger effect = lower value 1 | locus YBR229C, strain ROT2, stronger effect = lower value 1.02 | locus YBR231C, strain swc5, stronger effect = lower value 0.995 | locus YBR279W, strain paf1, stronger effect = lower value 0.985 | locus YCL011C, strain gbp2, stronger effect = lower value 0.975 | locus YCL016C, strain dcc1, stronger effect = lower value 0.985 | locus YCL029C, strain bik1, stronger effect = lower value 0.995 | locus YCL061C, strain MRC1, stronger effect = lower value 0.998 | locus YCL069W, strain vba3, stronger effect = lower value 0.982 | locus YCR088W, strain abp1, stronger effect = lower value 0.978 | locus YDL005C, strain med2, stronger effect = lower value 0.979 | locus YDL035C, strain GPR1, stronger effect = lower value 1.01 | locus YDL040C, strain nat1, stronger effect = lower value 0.98 | locus YDL074C, strain BRE1, stronger effect = lower value 1 | locus YDL101C, strain DUN1, stronger effect = lower value 1.03 | locus YDL134C, strain PPH21, stronger effect = lower value 1.02 | locus YDL185W, strain tfp1, stronger effect = lower value 0.983 | locus YDL192W, strain arf1, stronger effect = lower value 1.01 | locus YDR001C, strain nth1, stronger effect = lower value 0.98 | locus YDR069C, strain doa4, stronger effect = lower value 0.983 | locus YDR101C, strain arx1, stronger effect = lower value 0.983 | locus YDR137W, strain rgp1, stronger effect = lower value 0.961 | locus YDR150W, strain NUM1, stronger effect = lower value 1.02 | locus YDR159W, strain sac3, stronger effect = lower value 0.968 | locus YDR162C, strain NBP2, stronger effect = lower value 1.03 | locus YDR195W, strain ref2 0.946 | locus YDR297W, strain sur2, stronger effect = lower value 0.987 | locus YDR318W, strain mcm21, stronger effect = lower value 1.01 | locus YDR334W, strain swr1, stronger effect = lower value 0.988 | locus YDR335W, strain msn5, stronger effect = lower value 0.993 | locus YDR388W, stronger effect = lower value 0.992 | locus YDR392W, strain spt3, stronger effect = lower value 1.03 | locus YDR502C, strain sam2, stronger effect = lower value 0.991 | locus YEL003W, strain gim4, stronger effect = lower value 0.983 | locus YEL037C, strain rad23, stronger effect = lower value 0.985 | locus YEL061C, strain CIN8 (second series), stronger effect = lower value 0.975 | locus YEL061C, strain CIN8, stronger effect = lower value 1.01 | locus YER015W, strain faa2, stronger effect = lower value 0.984 | locus YER016W, strain bim1, stronger effect = lower value 0.992 | locus YER110C, stronger effect = lower value 0.99 | locus YER111C, strain swi4, stronger effect = lower value 0.985 | locus YER155C, strain BEM2 (second series), stronger effect = lower value 1.01 | locus YER155C, strain BEM2, stronger effect = lower value 1.01 | locus YER167W, strain BCK2, stronger effect = lower value 1.02 | locus YFR010W, strain ubp6, stronger effect = lower value 0.981 | locus YGL078C, strain dbp3, stronger effect = lower value 0.993 | locus YGL086W, strain mad1, stronger effect = lower value 0.991 | locus YGL167C, strain pmr1, stronger effect = lower value 0.971 | locus YGL173C, strain kem1, stronger effect = lower value 0.99 | locus YGL227W, strain vid30, stronger effect = lower value 0.974 | locus YGL240W, strain doc1, stronger effect = lower value 1 | locus YGL248W, strain PDE1, stronger effect = lower value 1.03 | locus YGL253W, strain hxk2, stronger effect = lower value 0.977 | locus YGR078C, strain PAC10, stronger effect = lower value 1.03 | locus YGR135W, strain pre9, stronger effect = lower value 1.01 | locus YGR229C, strain SMI1, stronger effect = lower value 1.01 | locus YGR252W, strain gcn5, stronger effect = lower value 0.978 | locus YHR013C, strain ard1, stronger effect = lower value 0.949 | locus YHR027C, strain rpn1, stronger effect = lower value 0.989 | locus YHR030C, strain SLT2, stronger effect = lower value 1.02 and 1 | locus YHR079C, strain IRE1 (second series), stronger effect = lower value 1 | locus YHR079C, strain IRE1, stronger effect = lower value 0.964 | locus YHR094C, strain hxt1, stronger effect = lower value 0.989 | locus YHR129C, strain ARP1, stronger effect = lower value 1.02 | locus YHR142W, strain chs7, stronger effect = lower value 0.987 | locus YHR200W, strain rpn10, stronger effect = lower value 0.989 | locus YIL066C, strain RNR3, stronger effect = lower value 1.03 | locus YIL073C, strain SPO22, stronger effect = lower value 0.994 | locus YIL125W, strain kgd1, stronger effect = lower value 0.991 | locus YIR030C, strain dcg1, stronger effect = lower value 1.01 | locus YJL092W, strain hpr5, stronger effect = lower value 0.98 | locus YJL095W, strain BCK1 (second series), stronger effect = lower value 0.991 | locus YJL095W, strain BCK1, stronger effect = lower value 1.05 and 0.989 | locus YJL115W, strain asf1, stronger effect = lower value 1 | locus YJL129C, strain trk1, stronger effect = lower value 0.987 | locus YJL134W, strain LCB3, stronger effect = lower value 1.02 | locus YJL154C, strain vps35, stronger effect = lower value 0.989 | locus YJL164C, strain tpk1, stronger effect = lower value 0.995 | locus YJL166W, strain qcr8, stronger effect = lower value 0.989 | locus YJL168C, strain set2, stronger effect = lower value 1 | locus YJL187C, strain SWE1 (second series), stronger effect = lower value 1.02 | locus YJL187C, strain SWE1, stronger effect = lower value 0.991 | locus YJR043C, strain POL32, stronger effect = lower value 1.03 | locus YJR066W, strain TOR1, stronger effect = lower value 0.945 | locus YKL009W, strain mrt4, stronger effect = lower value 1.01 | locus YKL068W, stronger effect = lower value 1.01 | locus YKL085W, strain MDH1 (second series), stronger effect = lower value 0.997 | locus YKL085W, strain MDH1, stronger effect = lower value 0.997 | locus YKL160W, strain elf1, stronger effect = lower value 1 | locus YKL190W, strain CNB1, stronger effect = lower value 1.02 | locus YKR001C, strain vps1, stronger effect = lower value 0.999 | locus YKR026C, strain gcn3, stronger effect = lower value 0.976 | locus YKR091W, strain srl3, stronger effect = lower value 0.977 | locus YLL001W, strain dnm1, stronger effect = lower value 0.99 | locus YLL026W, stronger effect = lower value 0.98 | locus YLL041C, strain sdh2, stronger effect = lower value 0.992 | locus YLR027C, strain aat2, stronger effect = lower value 0.99 | locus YLR039C, strain RIC1, stronger effect = lower value 1.08 | locus YLR058C, strain SHM2, stronger effect = lower value 1.03 | locus YLR102C, strain apc9, stronger effect = lower value 0.993 | locus YLR113W, strain HOG1, stronger effect = lower value 0.949 | locus YLR221C, strain rsa3, stronger effect = lower value 1 | locus YLR258W, strain gsy2, stronger effect = lower value 0.97 | locus YLR262C, strain YPT6 (second series), stronger effect = lower value 0.989 | locus YLR262C, strain YPT6, stronger effect = lower value 1.09 | locus YLR268W, strain sec22, stronger effect = lower value 0.984 | locus YLR320W, strain mms22, stronger effect = lower value 0.984 | locus YLR330W, strain CHS5, stronger effect = lower value 1.02 | locus YLR342W, strain FKS1 (second series), stronger effect = lower value 1.04 | locus YLR342W, strain FKS1, stronger effect = lower value 0.979 | locus YLR357W, strain rsc2, stronger effect = lower value 1.01 | locus YLR370C, strain arc18, stronger effect = lower value 1 | locus YLR371W, strain rom2, stronger effect = lower value 0.981 | locus YLR384C, strain iki3, stronger effect = lower value 0.991 | locus YLR418C, strain cdc73, stronger effect = lower value 1.01 | locus YML016C, strain PPZ1, stronger effect = lower value 1.02 | locus YML032C, strain rad52, stronger effect = lower value 1.01 | locus YML120C, strain ndi1, stronger effect = lower value 1.01 | locus YML124C, strain tub3, stronger effect = lower value 0.991 | locus YMR058W, strain fet3, stronger effect = lower value 1.01 | locus YMR078C, strain ctf18, stronger effect = lower value 1 | locus YMR125W, strain sto1, stronger effect = lower value 1 | locus YMR129W, stronger effect = lower value 0.975 | locus YMR205C, strain PFK2, stronger effect = lower value 0.96 | locus YMR223W, strain ubp8, stronger effect = lower value 1.01 | locus YMR231W, strain pep5, stronger effect = lower value 0.976 | locus YMR307W, strain GAS1, stronger effect = lower value 1.07 | locus YNL067W, strain RPL9B, stronger effect = lower value 1.03 | locus YNL071W, strain lat1, stronger effect = lower value 1 | locus YNL183C, strain NPR1, stronger effect = lower value 0.949 | locus YNL209W, strain ssb2, stronger effect = lower value 0.986 | locus YNL233W, strain BNI4, stronger effect = lower value 1.01 | locus YNL248C, strain rpa49, stronger effect = lower value 1.05 | locus YNL250W, strain rad50, stronger effect = lower value 1 | locus YNL271C, strain bni1, stronger effect = lower value 0.995 | locus YNL298W, strain CLA4, stronger effect = lower value 0.995 | locus YNL307C, strain MCK1, stronger effect = lower value 0.987 | locus YNL322C, strain KRE1 (second series), stronger effect = lower value 0.99 | locus YNL322C, strain KRE1, stronger effect = lower value 1.02 | locus YNR049C, strain mso1, stronger effect = lower value 0.986 | locus YNR052C, strain pop2, stronger effect = lower value 0.984 | locus YOL012C, strain htz1 0.81 | locus YOL147C, strain pex11, stronger effect = lower value 0.991 | locus YOR001W, strain rrp6, stronger effect = lower value 1.01 | locus YOR061W, strain CKA2, stronger effect = lower value 1.03 | locus YOR069W, strain VPS5, stronger effect = lower value 1.01 | locus YOR070C, strain gyp1, stronger effect = lower value 0.988 | locus YOR080W, strain dia2, stronger effect = lower value 0.992 | locus YOR083W, strain WHI5, stronger effect = lower value 1.01 | locus YOR106W, strain vam3, stronger effect = lower value 0.977 | locus YOR136W, strain idh2, stronger effect = lower value 0.98 | locus YOR144C, strain elg1, stronger effect = lower value 0.986 | locus YOR184W, strain ser1, stronger effect = lower value 0.99 | locus YOR231W, strain MKK1, stronger effect = lower value 0.978 | locus YOR265W, strain rbl2, stronger effect = lower value 0.988 | locus YOR270C, strain vph1, stronger effect = lower value 0.976 | locus YOR290C, strain snf2, stronger effect = lower value 1.01 | locus YOR316C, strain cot1, stronger effect = lower value 0.997 | locus YPL051W, strain arl3, stronger effect = lower value 1.01 | locus YPL078C, strain atp4, stronger effect = lower value 0.995 | locus YPL106C, strain sse1, stronger effect = lower value 1.05 | locus YPL240C, strain hsp82, stronger effect = lower value 0.995 | locus YPL241C, strain CIN2, stronger effect = lower value 1.02 | locus YPL256C, strain CLN2, stronger effect = lower value 1.05 | locus YPR119W, strain clb2, stronger effect = lower value 0.995 | locus YPR141C, strain kar3, stronger effect = lower value 1 | locus YPR163C, strain tif3, stronger effect = lower value 0.991 | locus YPR167C, strain met16, stronger effect = lower value 0.995 | strain wtn01, stronger effect = lower value 0.977
